This note sets out measurements from PubChem BioAssay (NCATS).

Where “and” joins values, the source holds several entries; their conditions need not be identical. Equal values may be shown once. Records with an inconclusive call do not appear. Unmarked numbers belong to inactive results. Calls of active or inactive are those of the source. Unless noted, calls follow the shape of the dose curve; as a rule, active = well fitted curve in the direction sought with a large enough effect; inconclusive = small, poorly fitted or top-dose-only effect, or another doubt; inactive = no such curve, though single readings can be large; an effect the other way counts as inactive or inconclusive.

Experiment [1] has as its target Cellular tumor antigen p53 (Homo sapiens) (UniProt P04637). Briefly: Primary qHTS for small molecule compounds that upregulate eGFP-tagged delta133p53alpha (in N-terminal) cells. (AID 2060322). Also: nearly all actives have a fitted effect of over 75% in size. Also: potency is read from the fitted curve at half-maximal effect.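 As to activation: series mostly up to about 56 µM; 0% = DMSO vehicle and 100% = reference activator.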 The settings on record: NCI-H358 eGFP-delta133p53alpha fluorescence, 24 h; activation: active compounds read high. The essentials: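 NCI-H358 cells pre-induced 24 h with 10 ng/ml doxycycline to express N-terminal eGFP-delta133p53alpha, then dosed 24 h at 37C without doxycycline; fixed, Hoechst-stained, GFP intensity by laser scanning cytometry, normalized to DMSO (0%) and 57.5 uM 5-azacytidine (100%).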

For experiment [2] the target is unchanged. Kind of experiment: Primary qHTS for small molecule compounds that upregulate eGFP-tagged delta133p53alpha (in C-terminal) cells. (AID 2060324). Also: potency is read from the fitted curve at half-maximal effect. The essentials:
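NCI-H358 cells pre-induced 24 h with 100 ng/ml doxycycline to express delta133p53alpha-eGFP, then dosed in doxycycline-free medium for 24 h at 37C. Fixed, Hoechst-stained; GFP intensity by laser scanning cytometry, normalized to DMSO wells.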
(In qHTS, concentration-response curves come from the screen itself.)

For experiment [3], the target named is Aldehyde dehydrogenase, mitochondrial (Homo sapiens) (UniProt P05091). Briefly: qHTS for Inhibitors of the Aldehyde Dehydrogenase Family (ALDH2) Validation screens (AID 2061302; active = well fitted inhibition curve with a large enough effect; title and protocol of this record describe different tests; also: potency is read from the fitted curve at half-maximal effect).
The target is the same in experiment [4]. Briefly: qHTS for Inhibitors of the Aldehyde Dehydrogenase Family (ALDH2) Primary screen (AID 2061308).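 Also: plate controls were vehicle for no effect and reference inhibitor for full effect; nearly all actives have a fitted effect of over 55% in size.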
Experiment [5] deals with Retinaldehyde dehydrogenase 3 (Homo sapiens) (UniProt P47895). Briefly: qHTS for Inhibitors of the Aldehyde Dehydrogenase Family (ALDH1A3) Validation screen (AID 2061312). Also: % is scaled to controls: 0 for no effect and ±100 for the full control effect; nearly all actives have a fitted effect of over 45% in size.
For experiment [6] the target is unchanged. Kind of experiment: qHTS for Inhibitors of the Aldehyde Dehydrogenase Family (ALDH1A3) Primary screen (AID 2061315).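 Also: plate controls were DMSO vehicle for no effect and reference inhibitor for full effect.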
The target of experiment [7] is Aldehyde dehydrogenase, mitochondrial (Homo sapiens) (UniProt P05091). Briefly: qHTS for Inhibitors of the Aldehyde Dehydrogenase Family (ALDH2) Confirmatory screens (AID 2061303; active = well fitted inhibition curve with a large enough effect; title and protocol of this record describe different tests; also: nearly all actives have a fitted effect of over 45% in size; also: potency is read from the fitted curve at half-maximal effect).
In experiment [8] the target is Retinaldehyde dehydrogenase 3 (Homo sapiens) (UniProt P47895). Briefly: qHTS for Inhibitors of the Aldehyde Dehydrogenase Family (ALDH1A3) Confirmatory screens (AID 2061311). Also: nearly all actives have a fitted effect of over 60% in size. Also: potency is read from the fitted curve at half-maximal effect.
Experiment [9] addresses Aldehyde dehydrogenase 1A1 (Homo sapiens) (UniProt P00352). Briefly: qHTS for Inhibitors of the Aldehyde Dehydrogenase Family (ALDH1A1) Confirmatory screens (AID 2061316). Also: nearly all actives have a fitted effect of over 65% in size. Also: potency is read from the fitted curve at half-maximal effect.
Experiment [10] in a line: qHTS for Inhibitors of the Aldehyde Dehydrogenase Family (ALDH1A2, ALDH1A3, ALDH2, ALDH3A1) (AID 2061307). Also: nearly all actives have a fitted effect of over 50% in size.
For experiment [11], the target named is Retinal dehydrogenase 2 (Homo sapiens) (UniProt O94788). Briefly: qHTS for Inhibitors of the Aldehyde Dehydrogenase Family (ALDH1A2) Confirmation screens (AID 2061314). Also: nearly all actives have a fitted effect of over 65% in size. Also: potency is read from the fitted curve at half-maximal effect.
Experiment [12] can be described thus: BET inhibitor-based combinations targeting novel dependencies in MECOM-rearranged (r) AML: OCI-AML3 cell line (AID 2202232). Also: potency is read from the fitted curve at half-maximal effect; nearly all actives have a fitted effect of over 35% in size. Conditions: Potency: OCI-AML3 viability. The essentials:
(§1)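 A 48 hr incubation preceded viability reading by CellTiter-Glo, with 15 min room-temperature development. Dose series had 11 points; normalization used DMSO and empty wells; AUC was computed and mean-centered per line as Z-AUC.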

Experiment [13] is described as follows: BET inhibitor-based combinations targeting novel dependencies in MECOM-rearranged (r) AML: MV-4-11 cell line (AID 2202233). Also: nearly all actives have a fitted effect of over 45% in size. Also: potency is read from the fitted curve at half-maximal effect. The essentials: (§2)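 Each compound is tested in an 11-point concentration series against 500 seeded cells/well for 48 hr. The luminescent viability signal is normalized to DMSO and blank wells, then reduced to AUC and a cell-line-centred Z-AUC.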

The nature of experiment [14]: BET inhibitor-based combinations targeting novel dependencies in MECOM-rearranged (r) AML: UCSD-AML1 cell line (AID 2202235). Also: nearly all actives have a fitted effect of over 40% in size. Also: potency is read from the fitted curve at half-maximal effect. The essentials: as §2
Experiment [15] in a line: BET inhibitor-based combinations targeting novel dependencies in MECOM-rearranged (r) AML: HNT-34 cell line (AID 2202234). Also: potency is read from the fitted curve at half-maximal effect; nearly all actives have a fitted effect of over 35% in size. The essentials:
as §2

The nature of experiment [16]: BET inhibitor-based combinations targeting novel dependencies in MECOM-rearranged (r) AML: AML-191 cell line (AID 2202236; also: potency is read from the fitted curve at half-maximal effect; nearly all actives have a fitted effect of over 35% in size). Summed up: as §1
A short description of experiment [17]: BET inhibitor-based combinations targeting novel dependencies in MECOM-rearranged (r) AML: SET-2 cell line (AID 2202231). Also: potency is read from the fitted curve at half-maximal effect; nearly all actives have a fitted effect of over 35% in size. Conditions: SET-2 AML cells viability, CellTiter-Glo luminescence, 48 h; viability: active compounds read low, concentration not given here. Summed up:
as §1
On the technique in general: ATP-based viability assays read luminescence as a measure of living cells.

Experiment [18] in a line: BET inhibitor-based combinations targeting novel dependencies in MECOM-rearranged (r) AML: AML-194 cell line (AID 2202237; also: potency is read from the fitted curve at half-maximal effect; nearly all actives have a fitted effect of over 40% in size). Summed up:
as §1

Cellular tumor antigen p53 (Homo sapiens), sequence (P04637 whole entry, looked up): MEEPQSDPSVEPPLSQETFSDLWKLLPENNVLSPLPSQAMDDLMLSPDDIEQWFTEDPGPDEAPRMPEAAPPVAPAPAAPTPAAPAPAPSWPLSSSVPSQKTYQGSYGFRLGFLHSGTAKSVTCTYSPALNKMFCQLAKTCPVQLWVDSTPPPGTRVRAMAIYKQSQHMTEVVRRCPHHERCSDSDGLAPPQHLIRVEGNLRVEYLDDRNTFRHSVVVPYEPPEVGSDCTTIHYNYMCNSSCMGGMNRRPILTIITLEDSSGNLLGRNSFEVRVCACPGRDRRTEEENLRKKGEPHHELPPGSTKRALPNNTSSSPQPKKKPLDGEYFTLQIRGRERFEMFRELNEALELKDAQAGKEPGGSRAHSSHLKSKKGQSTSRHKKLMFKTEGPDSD

As for `COc1ccccc1N1CCN(CCCNc2cc(=O)n(C)c(=O)n2C)CC1`, in experiment [1], the activation is 16.7% and -11.6% and 14.7%. In addition, the Potency result in experiment [2], in experiment [3], in experiment [4], in experiment [5] and in [6] was “inactive” in each case.

In the case of `O=Nc1ccc2oc(=O)ccc2c1`, in [1], the activation was -33.9%. Also, in experiment [2], the Potency entry was “inactive”. Besides, the Potency in experiment [3] is 1.12 µM (active); in [7] it was 1.27 µM (active); in experiment [8], 0.283 µM (active); in experiment [9], 0.283 µM (active).

Take `CNC(=O)Oc1ccc2c(c1)[C@]1(C)CCN(C)[C@@H]1N2C`: the activation in experiment [1] is -31.1% and -29.5% and 2.6%. The Potency result in [2], in experiment [3] and in experiment [5] was “inactive” throughout. In addition, the Potency in experiment [10] was 8.96 µM (active).

As for `O=C(O)c1cc(=O)c2c(Cl)cc(Cl)cc2[nH]1`, in [1], the activation is -19.2%. Also, the Potency entry in [2], in [3], in experiment [10] and in experiment [9] was “inactive” each time.

In the case of `Cc1cc(O)c2c(c1)C(=O)c1cc(O)cc(O)c1C2=O`, the activation in experiment [1] was -1.13% and -38%. Further, the Potency in experiment [2] is 26.9 µM (active); in [3], 3.16 µM (active); in experiment [7] it was 0.712 µM (active); in experiment [8] it was 11.3 µM (active); in experiment [11] it was 6.34 µM (active); in experiment [9], 2.52 µM (active). Besides, in experiment [12], the Potency is 9.34 µM (active). In addition, the Potency result in [13] and in [14] was “inactive” each time.

Take `Cc1cn[nH]c1`: the activation in [1] is 25.4% and 16.2% and -25.1%. Further, the Potency result in [2], in experiment [3], in experiment [7], in [8], in experiment [9] and in experiment [14] was “inactive” throughout.

Take `COc1ccc(Cl)cc1C(=O)NCCc1ccc(S(=O)(=O)NC(=O)NC2CCCCC2)cc1`: the activation in experiment [1] is 3.95% and -3.34% and -19.4%. The Potency result in experiment [2], in [3], in [4], in [5] and in [6] was “inactive” each time.

For `Fc1ccc2[nH]c(CN3CCN(c4ccccn4)CC3)cc2c1`, the activation in experiment [1] is -0.955%. The Potency result in [2], in [3], in experiment [4], in experiment [5] and in [6] was “inactive” each time.

Take `O=[N+]([O-])c1ccc(CNc2nc(NCc3cccc(C(F)(F)F)c3)nc3nc[nH]c23)cc1`: the activation in experiment [1] is -48.1% and 15.7%. Further, the Potency result in experiment [2], in [3], in experiment [4], in experiment [5] and in experiment [6] was “inactive” throughout.

In the case of `NC(=O)c1cc[n+](CC2=C(C(=O)O)N3C(=O)[C@@H](NC(=O)[C@@H](c4ccccc4)S(=O)(=O)[O-])[C@H]3SC2)cc1`, in experiment [1], the activation is -28.8%. The Potency result in experiment [2], in [3], in [10], in experiment [8] and in experiment [11] was “inactive” each time.

For `O=C(O)/C(=C/c1c(C(=O)O)[nH]c2cc(Cl)cc(Cl)c12)c1ccccc1`, the activation in experiment [1] was 12.5%. Moreover, the Potency entry in [2], in experiment [3], in [8] and in experiment [5] was “inactive” throughout. The Potency in experiment [10] was 11.3 µM (active).

For the compound `O=C(/C=C/c1ccc(O)cc1)c1ccc(O)cc1O`, in experiment [1], the activation was -26.4%. In addition, the Potency result in [2], in [3] and in [7] was “inactive” in each case. In addition, the Potency in [10] is 1.2 µM (active); in experiment [8], 0.504 µM (active); in experiment [9], 3.18 µM (active); in experiment [12] it was 14.8 µM (active); in [13] it was 11.8 µM (active); in experiment [15], 9.34 µM (active). Moreover, in experiment [16], the Potency is 26.3 µM (active).

On to `CCN(CC)CCCCNc1ncc2cc(-c3c(Cl)cccc3Cl)c(NC(=O)NC(C)(C)C)nc2n1`, for which the activation in [1] is -67.6% and 10%. The Potency result in [2], in experiment [3], in experiment [4], in experiment [5] and in experiment [6] was “inactive” throughout.

Turning to `CN1CCC[C@@H]1Cc1c[nH]c2ccc(CCS(=O)(=O)c3ccccc3)cc12`, the activation in [1] is 8.47% and -10.4% and 2.33%. In addition, the Potency entry in experiment [2], in experiment [3], in [4] and in experiment [5] was “inactive” in each case.

Turning to `CC1=C(C)C(=O)C(CCCCC#CCCCC#CCO)=C(C)C1=O`, the activation in experiment [1] is 18.6% and 0.426%. Also, in [2], the Potency result was “inactive”. Further, the Potency was 5.01 µM (active) in [3]; 4.49 µM (active) in [7]; 7.12 µM (active) in [10]; 0.504 µM (active) in experiment [8]; 1.27 µM (active) in [9].

Regarding `COc1ccc(/C=C/c2nc(NCCCN(C)C)c3ccccc3n2)cc1`, the activation in [1] was -29.6%. Also, the Potency entry in experiment [2], in [3] and in experiment [10] was “inactive” in each case.

Turning to `NC(=S)c1ccc[n+]([C@@H]2O[C@@H](COP(=O)([O-])OP(=O)(O)OC[C@H]3O[C@@H](n4cnc5c(N)ncnc54)[C@H](OP(=O)(O)O)[C@@H]3O)C(O)C2O)c1` (stereo partly drawn), the activation in experiment [1] is -2.21%. The Potency entry in experiment [2], in [3] and in experiment [7] was “inactive” each time. Besides, the Potency in [10] was 20.1 µM (active); in [9], 25.2 µM (active).

As to `CN(C)CCCC1(c2ccc(F)cc2)OCc2cc(C#N)ccc21` (stereo not drawn), in experiment [1], the activation is 2.08% and 5.36% and -45.1%. The Potency entry in [2], in [3], in experiment [4], in experiment [5] and in experiment [6] was “inactive” in each case.

In the case of `CCOC(=O)N1CCN(/[N+]([O-])=N/Oc2ccc([N+](=O)[O-])cc2[N+](=O)[O-])CC1`, the Potency in [1] was 4.78 µM (active); in experiment [8] it was 14.2 µM (active); in experiment [11], 2.25 µM (active); in experiment [17] it was 4.68 µM (active); in experiment [12], 2.95 µM (active); in experiment [13], 1.86 µM (active). Also, the Potency was 2.95 µM (active) in [14], 2.09 µM (active) in experiment [16] and 2.95 µM (active) in experiment [18]. For the same compound, the Potency entry in experiment [2], in experiment [3] and in [7] was “inactive” throughout.

On to `CCNc1nc2c(ncn2[C@H]2C[C@H](O)[C@@H](CO)O2)c(=O)[nH]1`, for which the activation in experiment [1] is 9.4% and 5.67%. The Potency result in experiment [2], in [3], in experiment [4], in experiment [5] and in experiment [6] was “inactive” throughout.

For `Oc1ccc(Cn2cc[nH]c2=S)cc1`, the activation in [1] is -47.8%. Further, the Potency entry in experiment [2], in experiment [3], in experiment [7] and in experiment [11] was “inactive” in each case.

Regarding `COc1cc2c(CCNC(C)=O)c[nH]c2cc1Cl`, the activation in experiment [1] was -18.2%. The Potency result in experiment [2], in [3], in [10], in experiment [8] and in [11] was “inactive” throughout.
